Hit rate of the full screen: of about 360,000 compounds, about 3,600 (1%) were called active.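 How the source made its calls: active means compounds whose plate-normalised and pattern-corrected inhibition of the luciferase reporter signal at the single screening dose is 50% or more; inactive means the rest.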 The list comes from a sample in which actives are over-represented; it also holds similar structures and randomly drawn compounds.
test: inhibitors of TROY-driven NF-kB signaling, primary screen, Q293 LMP1-TROYcd cells, NF-kB luciferase, uHTS (AID 1347056); conditions: Q293 LMP1-TROYcd NF-kB luciferase reporter, 4 h; at 10 µM; stronger effect = higher value

| Compound | inhibition |
| --- | --- |
| CC(NCC(=O)Nc1cc(Cl)cc(Cl)c1)c1ccccc1 (stereo not given) | 17.5% (inactive) |
| COc1cccc(N2C(=O)CC(N3CCc4ccccc4C3)C2=O)c1 (stereo not given) | 2.65% (inactive) |
| CC1Cc2ccccc2N1S(=O)(=O)c1c(N)n(C)c(=O)n(C)c1=O (stereo not given) | 0.15% (inactive) |
| O=C(O)c1ccc2c(=O)n3c(nc2c1)/C(=C/c1ccc(Cl)c([N+](=O)[O-])c1)CC3 | -0.87% (inactive) |
| CCOC12CC(C)(C)CC(C)(CC3=C1C(=O)CC(C)(C)C3)C2 (stereo not given) | 8.44% (inactive) |
| O=C(/C=C/NCc1ccc(F)cc1)c1ccccc1 | -45.6% (inactive) |
| Cc1ccc(N/C=C/C(=O)c2ccccc2)cc1C | 56.6% (active) |
| O=C(Nc1ccc(Cl)cc1)/C(=C1\CCCN1)[N+](=O)[O-] | -75.7% (inactive) |
| CC(=O)Nc1cccc(-c2cc(NC(C)=O)c3ncc(-c4ccccc4)n3c2)c1 | 80.3% (active) |
| O=C(O)c1ccc2c(=O)n3c(nc2c1)/C(=C/c1ccc(OC(F)F)cc1OC(F)F)CC3 | 1.62% (inactive) |
| Cc1nc2ccccc2c(=O)n1NC(=O)c1ccc(Cl)c([N+](=O)[O-])c1 | 73.3% (active) |
| N#Cc1ccc(C(=O)Nc2nc(-c3cccs3)c(C(=O)C(F)(F)F)s2)cc1 | 53.3% (active) |
| Cn1c(=O)c2cc(S(=O)(=O)NCCC(=O)Nc3ccc(F)cc3F)ccc2n(C)c1=O | -2.05% (inactive) |
| CCOC(=O)/C(=C\c1ccc([N+](=O)[O-])cc1)C(=O)c1cc(C(C)=O)c(Nc2ccccc2)s1 | 1.46% (inactive) |
| CCCS(=O)(=O)NC(=O)C1(C)CCN(C(=O)c2sccc2C)C1 (stereo not given) | -21% (inactive) |
| Cc1ccc(CN(Cc2cccnc2)C(=S)Nc2cc(Cl)ccc2C)cc1 | -0.68% (inactive) |
| O=C(Cc1ccc(Cl)cc1)NC1CCS(=O)(=O)C1 (stereo not given) | 3.91% (inactive) |
| N#Cc1c(NC(=O)CCCN2C(=O)c3ccccc3C2=O)oc(-c2ccccc2)c1-c1ccccc1 | -11.3% (inactive) |
| COc1ccc(C(CNC(=O)c2ccc(OCc3cscn3)cc2)N2CCCC2)cc1 (stereo not given) | 0.55% (inactive) |
| Nc1nnc(SCC(=O)NC2CCCc3ccccc32)s1 (stereo not given) | 21% (inactive) |
| C[C@H](CO)N1C[C@H](C)[C@H](CN(C)C(=O)Nc2ccc3c(c2)OCO3)Oc2ncc(Br)cc2C1=O | 6.4% (inactive) |
| COc1ccccc1N=Cc1c(O)c2ccccc2oc1=O | 68.1% (active) |
| CCOc1ccc(-c2cc(C(=O)N/N=C/c3ccc(O)cc3)c3ccccc3n2)cc1 | 42.4% (inactive) |

| Compound | inhibition |
| --- | --- |
| Cc1ccc(S(=O)(=O)N2CCC3(CC2)OCCO3)c(C)c1 | 5.19% (inactive) |
| CC(C)CCNC(=O)c1ccc2c(Cl)c3c(nc2c1)CCC3 | 55.3% (active) |
| Cc1ccc(-n2c(SCC(=O)N3CCC(C(=O)O)CC3)nc3ccccc3c2=O)cc1C | 28.8% (inactive) |
| Cc1ccc(-c2cn3cc(C)ccc3n2)cc1 | 86.4% (active) |
| CCOC(=O)c1c(-c2ccccc2)oc2cc(Br)c(O)c(C=O)c12 | 74.6% (active) |
| O=C(Nc1sc2c(c1-c1nc3ccccc3[nH]1)CCCC2)C1CC1 | -11.2% (inactive) |
| Cn1c(-c2ccc(C(F)(F)F)cc2)cc2onc(-c3ccccc3)c2c1=O | 69.6% (active) |
| O=C(c1cc(COc2c(F)cccc2F)on1)N1CCSCC1 | -17% (inactive) |
| COC(=O)c1ccc(C)c(NC(=O)C2CC(=O)N(C3CCCC(C)C3C)C2)c1 (stereo not given) | -0.78% (inactive) |
| Cc1ccccc1NS(=O)(=O)CCCCC(Cl)(Cl)Cl | 5.02% (inactive) |
| OCCNc1nc(Nc2ccc(Cl)c(Cl)c2)nc2ccccc12 | 68.4% (active) |
| Cc1ccc(NC(=S)N(CCCN2CCCC2)Cc2cccn2Cc2ccc(Cl)cc2)cc1 | -45.1% (inactive) |
| O=S(=O)(Cc1cc(Sc2ccccc2)nc(-c2ccccc2)n1)c1ccccc1 | -3.96% (inactive) |
| Nc1ccc(-n2nncc2-c2ccco2)cc1 | -12.6% (inactive) |
| CCCCC[C@H]1CN(C2CCCCC2)C(=O)[C@@H]1CC(=O)NCc1ccc(OC)cc1 | 14.9% (inactive) |
| CC1CCN(C(=O)c2ccc3c(=O)n4c(nc3c2)CCCCC4)CC1 | 5.45% (inactive) |
| CCCNC(=O)C(=O)Nc1cc2c3c(c1)CCC(=O)N3CCC2 | -5.66% (inactive) |
| COc1ccc(C(=O)Nc2ccccc2C(=O)N/N=C/c2ccc(O)c(OC)c2)cc1 | 84.9% (active) |
| COc1ccc(C(=O)OCC(=O)Nc2cccc(C(C)=O)c2)cc1OC | 10.5% (inactive) |
| COc1ccc([N+](=O)[O-])cc1NC(=O)c1ccc(N(Cc2ccccc2C)S(C)(=O)=O)cc1 | 13.5% (inactive) |
| CN1C(=O)c2ccc(NC(=O)C3CCCCC3)cc2C1=O | -41% (inactive) |
| N#Cc1c(-c2cccs2)nc(SCC(=O)c2ccc(Br)cc2)[nH]c1=O | 18.2% (inactive) |
| COCCN(C(=O)CCC(=O)Nc1ccccn1)C(C(=O)NCCC(C)C)c1ccc(OC)cc1 (stereo not given) | 5.49% (inactive) |

| Compound | inhibition |
| --- | --- |
| c1ccc(COc2nsnc2N2CCOCC2)cc1 | 11% (inactive) |
| COC(=O)CSc1snnc1-c1ccc(Cl)c(Cl)c1 | -45.5% (inactive) |
| CCOc1ccc(CCNC(=O)CCc2nnc3ccc(N4CCCC4)nn23)cc1OCC | 3.54% (inactive) |
| COc1cc2c(cc1OC)C(=O)NCC(C)(C)O2 | 32.5% (inactive) |
| O=C(Nn1c(SCc2ccc([N+](=O)[O-])cc2)nc2ccccc2c1=O)c1ccc(F)cc1 | 36.3% (inactive) |
| Cc1ccc(NS(=O)(=O)c2ccc(-c3ccc(=O)[nH]n3)o2)c(C)c1 | -3.14% (inactive) |
| COC(=O)[C@@]1(Sc2ccc(C)cc2)CC(=O)N(c2cccc(SC)c2)[C@@H]1c1ccccc1 | -0.08% (inactive) |
| COc1ccc(-c2cc(C(F)(F)F)nc(S(C)(=O)=O)n2)cc1OC | 55% (active) |
| OC[C@@H]1CN(Cc2cccs2)C[C@H](n2cnc3c(NC4CCCC4)ncnc32)O1 | -12% (inactive) |
| CC(=O)c1cc2c(cc1NC(=O)Cn1nc(-c3ccc(F)cc3)ccc1=O)OCO2 | -13.6% (inactive) |
| COc1ccc(-c2nc3ccc(Br)cn3c2Cc2ccc(C)cc2)cc1OC | -36.6% (inactive) |
| CC(NC(=S)Nc1ccc(OC(F)F)cc1)c1ccc(F)cc1 (stereo not given) | -5.08% (inactive) |
| COC(=O)CNc1nc(Cl)nc(N2CCC(C)CC2)n1 | 6.46% (inactive) |
| O=C(/C=C/c1ccc(Cl)c([N+](=O)[O-])c1)c1ccc(O)cc1 | 55.6% (active) |
| CC(=O)c1c(C)[nH]c(C(=O)COC(=O)c2cccc(S(=O)(=O)N(C)c3ccccc3)c2)c1C | 71% (active) |
| Cc1cccc(-n2ncc(Cl)c(Cl)c2=O)c1 | 72.5% (active) |
| CCOc1ccc(NC(=O)CCS(=O)(=O)c2ccc3c(c2)CCCN3C(=O)CC)cc1 | 21.6% (inactive) |
| CCOCCCNC(=S)N1CCC(NC(=O)C2CCCCC2)CC1 | 10.6% (inactive) |
| COc1ccc(N2CC(C)Cn3c2nc2c3c(=O)n(Cc3ccccc3F)c(=O)n2C)c(OC)c1 (stereo not given) | 24.4% (inactive) |
| COc1ccc(Cc2nnc(SCC(=O)Nc3ccc(C)c(C)c3)o2)cc1OC | 8.78% (inactive) |
| O=C(C1CCC1)N1CCN(S(=O)(=O)c2ccc([N+](=O)[O-])cc2)CC1 | -10.9% (inactive) |
| O=C(Cn1c(-c2cscn2)nc2ccccc21)Nc1ccc(Cl)cc1 | 6.66% (inactive) |
| O=C1NC(c2ccncc2)Nc2sc3c(c21)CCCC3 (stereo not given) | -12.2% (inactive) |

| Compound | inhibition |
| --- | --- |
| CCN(CC)C(=O)c1nc[nH]c1C(=O)N(C)Cc1ccccc1 | -9.82% (inactive) |
| Cc1cccc(CC(=O)N2CCN=C2SCc2ccc([N+](=O)[O-])cc2)c1 | -7.77% (inactive) |
| O=[N+]([O-])c1cc(S(=O)(=O)NCCc2ccccn2)ccc1Cl | -5.27% (inactive) |
| O=C(N=C1SC2CS(=O)(=O)CC2N1Cc1ccccc1)c1ccccc1 (stereo not given) | -0.57% (inactive) |
| O=C(O)C1C2C=CC(C2)C1C(=O)N1CCN(CCO)CC1 (stereo not given) | -8.15% (inactive) |
| C=CCc1c(C)nc2cc(-c3ccccc3)[nH]n2c1=O | -9.98% (inactive) |
| COc1ccc(S(=O)(=O)N2CCN(C)CC2)c(C)c1 | -7.28% (inactive) |
| Clc1ccc(-c2cccc3nccn23)cc1 | -13.8% (inactive) |
| O=[N+]([O-])/C=C/c1ccc2c(ccn2Cc2ccccc2)c1 | 81.4% (active) |
| Cc1noc(C)c1S(=O)(=O)N1CCCC(C(=O)Nc2nccs2)C1 (stereo not given) | -32.5% (inactive) |
| COc1cccc(-c2cc3nc4c(c(N5CCC6(CC5)OCCO6)n3n2)CCCC4)c1 | 7.88% (inactive) |
| NC(=O)NC(=O)C(OC(=O)CCNS(=O)(=O)c1ccccc1)c1ccccc1 (stereo not given) | 1.93% (inactive) |
| Cc1ccccc1CSc1nnc(-c2ccccc2)c(=O)[nH]1 | -16.6% (inactive) |
| COc1cccc2cc(C(=O)N3CCN(C(=O)c4ccccc4)CC3)c(=O)oc12 | -10% (inactive) |
| CCC1(C)NC(=O)N(CC(=O)N2CCN(c3cccc(Cl)c3)CC2)C1=O (stereo not given) | -0.65% (inactive) |
| CC1CC(C)CN(CCOc2cccc3ccccc23)C1 (stereo not given) | 6.96% (inactive) |
| CCOC(=O)C(=Cc1ccccc1OC)C(=O)OCC | 36.4% (inactive) |
| CC1=NN(C(=O)CCCc2ccccc2)C(O)(C(F)(F)F)C1 (stereo not given) | 6.41% (inactive) |
| O=C(Cc1ccccc1)Nc1ccc(NC(=O)c2cccnc2)cc1 | 17.2% (inactive) |
| Cc1nc(Nc2ccc(S(=O)(=O)N3CCCC3)cc2)c2nnn(Cc3ccccc3)c2n1 | 22.5% (inactive) |
| CC1CCN(c2ccc3c(c2)S(=O)(=O)c2cc(C(=O)O)ccc2C3=O)CC1 | -46.1% (inactive) |
